# Laboratory results from PubChem BioAssay AID1159580 (chemical genetic matrix, 2015).
# The campaign covered roughly 5,500 compounds. About 2,000 (36%) were called active. About 18% were inconclusive and are not listed. This is one part of the list. A number with no mark means an inactive call. Cut-off read from the data, not from the text of the source: active = normalized growth mostly below about 0.91 (no sharp cut-off); inconclusive = no clear call, values can overlap the other calls; inactive = mostly above about 0.92.
# Assay: chemical genetic growth profiling, strain panel (AID 1159580);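 note: tested at 20 µM; growth read once vehicle control cultures reached saturation at 30 °C; 1 = growth at the plate median or of vehicle wells; lower values mean less growth of the strain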
# Conditions: S. cerevisiae deletion strains, growth OD
compound,measurement,setting,value
CCOC(=O)c1c(C)cc(O)cc1O,normalized growth,"locus YJR066W, strain TOR1, active compounds read low",0.853
same,normalized growth,"locus YKL009W, strain mrt4, active compounds read low",0.924
same,normalized growth,"locus YKL068W, active compounds read low",0.928 (active)
same,normalized growth,"locus YKL085W, strain MDH1 (second series), active compounds read low",0.912 (active)
same,normalized growth,"locus YKL085W, strain MDH1, active compounds read low",0.912 (active)
same,normalized growth,"locus YKL160W, strain elf1, active compounds read low",0.911
same,normalized growth,"locus YKR001C, strain vps1, active compounds read low",0.732 (active)
same,normalized growth,"locus YKR026C, strain gcn3, active compounds read low",0.929
same,normalized growth,"locus YKR091W, strain srl3, active compounds read low",0.942
same,normalized growth,"locus YLL001W, strain dnm1, active compounds read low",0.919
same,normalized growth,"locus YLL026W, active compounds read low",0.935
same,normalized growth,"locus YLL041C, strain sdh2, active compounds read low",0.917 (active)
same,normalized growth,"locus YLR027C, strain aat2, active compounds read low",0.93
same,normalized growth,"locus YLR039C, strain RIC1, active compounds read low",0.604 (active)
same,normalized growth,"locus YLR058C, strain SHM2, active compounds read low",0.906
same,normalized growth,"locus YLR102C, strain apc9, active compounds read low",0.941
same,normalized growth,"locus YLR113W, strain HOG1, active compounds read low",0.925
same,normalized growth,"locus YLR221C, strain rsa3, active compounds read low",0.931
same,normalized growth,"locus YLR258W, strain gsy2, active compounds read low",0.906 (active)
same,normalized growth,"locus YLR262C, strain YPT6 (second series), active compounds read low",0.857
same,normalized growth,"locus YLR262C, strain YPT6, active compounds read low",0.556 (active)
same,normalized growth,"locus YLR268W, strain sec22, active compounds read low",0.964
same,normalized growth,"locus YLR320W, strain mms22, active compounds read low",0.916
same,normalized growth,"locus YLR330W, strain CHS5, active compounds read low",0.876 (active)
same,normalized growth,"locus YLR342W, strain FKS1, active compounds read low",0.941
same,normalized growth,"locus YLR357W, strain rsc2, active compounds read low",0.909
same,normalized growth,"locus YLR370C, strain arc18, active compounds read low",0.895 (active)
same,normalized growth,"locus YLR371W, strain rom2, active compounds read low",0.767 (active)
same,normalized growth,"locus YLR384C, strain iki3, active compounds read low",0.937
same,normalized growth,"locus YLR418C, strain cdc73, active compounds read low",0.758 (active)
same,normalized growth,"locus YML016C, strain PPZ1, active compounds read low",0.888 (active)
same,normalized growth,"locus YML032C, strain rad52, active compounds read low",0.897 (active)
same,normalized growth,"locus YML120C, strain ndi1, active compounds read low",0.926
same,normalized growth,"locus YML124C, strain tub3, active compounds read low",0.911 (active)
same,normalized growth,"locus YMR058W, strain fet3, active compounds read low",0.914
same,normalized growth,"locus YMR078C, strain ctf18, active compounds read low",0.881 (active)
same,normalized growth,"locus YMR125W, strain sto1, active compounds read low",0.907
same,normalized growth,"locus YMR129W, active compounds read low",0.949
same,normalized growth,"locus YMR205C, strain PFK2, active compounds read low",0.91
same,normalized growth,"locus YMR223W, strain ubp8, active compounds read low",0.898 (active)
same,normalized growth,"locus YMR231W, strain pep5, active compounds read low",0.984
same,normalized growth,"locus YMR307W, strain GAS1, active compounds read low",1.06
same,normalized growth,"locus YNL067W, strain RPL9B, active compounds read low",0.899
same,normalized growth,"locus YNL071W, strain lat1, active compounds read low",0.926
same,normalized growth,"locus YNL128W, strain TEP1, active compounds read low",0.933
same,normalized growth,"locus YNL153C, strain GIM3, active compounds read low",0.9
same,normalized growth,"locus YNL183C, strain NPR1, active compounds read low",0.869
same,normalized growth,"locus YNL209W, strain ssb2, active compounds read low",0.97
same,normalized growth,"locus YNL233W, strain BNI4, active compounds read low",0.788 (active)
same,normalized growth,"locus YNL248C, strain rpa49, active compounds read low",0.872 (active)
same,normalized growth,"locus YNL250W, strain rad50, active compounds read low",0.862 (active)
same,normalized growth,"locus YNL271C, strain bni1, active compounds read low",0.906 (active)
same,normalized growth,"locus YNL298W, strain CLA4, active compounds read low",0.953
same,normalized growth,"locus YNL307C, strain MCK1, active compounds read low",0.846 (active)
same,normalized growth,"locus YNL322C, strain KRE1 (second series), active compounds read low",0.935
same,normalized growth,"locus YNR049C, strain mso1, active compounds read low",0.92
same,normalized growth,"locus YNR052C, strain pop2, active compounds read low",0.949
same,normalized growth,"locus YOL006C, strain TOP1, active compounds read low",0.578
same,normalized growth,"locus YOL012C, strain htz1",1.06
same,normalized growth,"locus YOL147C, strain pex11, active compounds read low",0.912 (active)
same,normalized growth,"locus YOR001W, strain rrp6, active compounds read low",0.89 (active)
same,normalized growth,"locus YOR061W, strain CKA2, active compounds read low",0.957
same,normalized growth,"locus YOR069W, strain VPS5, active compounds read low",0.924 (active)
same,normalized growth,"locus YOR070C, strain gyp1, active compounds read low",0.951
same,normalized growth,"locus YOR080W, strain dia2, active compounds read low",0.942
same,normalized growth,"locus YOR083W, strain WHI5, active compounds read low",0.89
same,normalized growth,"locus YOR106W, strain vam3, active compounds read low",0.855 (active)
same,normalized growth,"locus YOR136W, strain idh2, active compounds read low",0.928
same,normalized growth,"locus YOR144C, strain elg1, active compounds read low",0.913 (active)
same,normalized growth,"locus YOR184W, strain ser1, active compounds read low",0.915
same,normalized growth,"locus YOR231W, strain MKK1, active compounds read low",0.905
same,normalized growth,"locus YOR265W, strain rbl2, active compounds read low",0.913 (active)
same,normalized growth,"locus YOR270C, strain vph1, active compounds read low",0.721 (active)
same,normalized growth,"locus YOR290C, strain snf2, active compounds read low",0.88
same,normalized growth,"locus YOR316C, strain cot1, active compounds read low",0.917 (active)
same,normalized growth,"locus YPL051W, strain arl3, active compounds read low",0.956
same,normalized growth,"locus YPL055C, strain LGE1, active compounds read low",0.922
same,normalized growth,"locus YPL078C, strain atp4, active compounds read low",0.887 (active)
same,normalized growth,"locus YPL106C, strain sse1, active compounds read low",0.88
same,normalized growth,"locus YPL240C, strain hsp82, active compounds read low",0.952
same,normalized growth,"locus YPL256C, strain CLN2, active compounds read low",0.839
same,normalized growth,"locus YPR119W, strain clb2, active compounds read low",0.904 (active)
same,normalized growth,"locus YPR141C, strain kar3, active compounds read low",0.901 (active)
same,normalized growth,"locus YPR163C, strain tif3, active compounds read low",0.908 (active)
same,normalized growth,"locus YPR167C, strain met16, active compounds read low",0.891 (active)
same,normalized growth,"strain wtn01, active compounds read low",0.892 (active)
